Assay outcomes as filed in PubChem BioAssay.
FUS suppressor – suppressors of FUS proteinopathy in yeast; S. cerevisiae FUS-expressing, growth rescue, OD600, 24 h; hit rate 0.24% among 390,000; Potency, µM (series often up to 76.6 µM), hits mostly activators;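 also: potency is read from the fitted curve at half-maximal effect; plate controls were DMSO vehicle for no effect and reference control for full effect; nearly all actives have a fitted effect of over 55% in size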
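Compound concentration series was pinned onto galactose-induced FUS-expressing yeast seeded at OD 0.005. Plates sat 24hr at 30C; absorbance at 600 nm gave growth. DMSO served as background control.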
mIDH1 inhibitor – blocks human mutant IDH1 R132H enzyme | O75874 | IDH1-R132H enzyme, NADPH consumption, diaphorase/resazurin fluorescence | Potency, µM (series often up to 76.6 µM), without a hit: at the highest dose activity change, negative = inhibition, hits mostly inhibitors | hit rate 0.093% among 390,000; also: potency is read from the fitted curve at half-maximal effect; % is scaled to controls: 0 for no effect and ±100 for the full control effect; nearly all actives have a fitted effect of over 65% in size
Target sequence (O75874 whole entry R132H, stated change not applied): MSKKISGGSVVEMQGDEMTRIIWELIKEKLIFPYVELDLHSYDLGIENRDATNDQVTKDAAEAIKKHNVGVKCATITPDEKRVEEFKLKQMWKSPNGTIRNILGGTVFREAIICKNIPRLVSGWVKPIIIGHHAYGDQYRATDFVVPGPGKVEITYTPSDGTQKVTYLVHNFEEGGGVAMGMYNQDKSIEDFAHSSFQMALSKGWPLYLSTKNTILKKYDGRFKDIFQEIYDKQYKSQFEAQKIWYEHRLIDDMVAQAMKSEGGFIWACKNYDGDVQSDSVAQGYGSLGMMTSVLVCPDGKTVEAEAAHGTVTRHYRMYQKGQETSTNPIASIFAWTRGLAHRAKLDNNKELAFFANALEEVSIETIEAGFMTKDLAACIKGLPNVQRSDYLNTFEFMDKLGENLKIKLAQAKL
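IDH1-R132H (0.5 ug/mL) preincubated 30 min with compound, then NADPH (0.016 mM) and alpha-KG (2 mM) added; 80 min at RT, pH 7.5. Remaining NADPH coupled via diaphorase/resazurin to fluorescence (540/590 nm); concentration-response curves normalized to no-enzyme control.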
TDP-43 yeast inh – TDP-43 toxicity inhibition in yeast; hit rate 1.8% among 410,000; AID 652104; TDP-43 expressing yeast growth rescue, BacTiter-Glo, 24 h; Potency, µM (highest dose often 46.1 µM), without a hit: top-dose growth rescue (activation), most hits filed as activators; also: potency is read from the fitted curve at half-maximal effect; % of control where 0% means no effect; nearly all actives have a fitted effect of over 50% in size
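Growth rescue of TDP-43-toxic yeast measured as ATP luminescence (BacTiter-Glo). Cells grown to mid-log in raffinose, induced in galactose at OD600=0.02, exposed to compound 24 hr at 30 deg C.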
aSyn yeast inh – inhibitors of alpha-synuclein toxicity in yeast; Potency, µM (doses to about 46.1 µM), for the others: top-dose growth rescue (activation), usual class: activators; hit rate 0.14% among 370,000; AID 652106; Yeast expressing alpha-synuclein, growth rescue, BacTiter-Glo, 24 h; also: potency is read from the fitted curve at half-maximal effect; % of control where 0% means no effect; nearly all actives have a fitted effect of over 65% in size
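Readout is rescue of growth in alpha-synuclein-expressing yeast, so inhibitors of toxicity appear as activators. Growth after 24 hr at 30 deg C in galactose medium is quantified by luminescence.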
Abeta rescue – compounds reversing amyloid beta toxicity in yeast. AID 1347071. hit rate 0.063% among 410,000. Potency, µM (doses to about 46.1 µM), actives largely listed as activators. yeast expressing A-beta42, growth rescue, OD600, 48 h; response scale: 0% DMSO, 100% iron-clioquinol control; also: potency is read from the fitted curve at half-maximal effect; nearly all actives have a fitted effect of over 55% in size
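Yeast A-beta toxicity model in growth medium with pinned compounds, 48 h at 30 C; growth read as absorbance at 600 nm. Normalized to FeCl3/clioquinol equimolar mix (positive) and DMSO (negative).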
LDHA inh – inhibitors of human lactate dehydrogenase A | hit rate 0.15% among 480,000 | AID 1347041 | P00338 | activity change, % (values are at about 110 or 230 µM) | purified LDHA, NADH/diaphorase-resazurin fluorescence; stronger effect = lower value; in the data active = activity change below about -30%; inconclusive = mostly about -25% to -30%;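 also: plate controls were DMSO wells for no effect and wells without enzyme for full effect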
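Remaining NADH was detected by diaphorase (0.133 mg/mL) converting 37 µM resazurin to fluorescent resorufin, read at 0 and 20 minutes. The preceding 5-minute room-temperature reaction used 2 nM LDHA, 0.2 mM sodium pyruvate and 0.06 mM NADH at pH 7.4.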
* marks the source's active call; other numbers are inactive results; ! = not active in a repeat; [ ] = another dose, or the depositor's remark. This is a sample that favours compounds with a hit; in the whole collection about 2% have one here. Unless noted, calls follow the shape of the dose curve; as a rule, active = well fitted curve in the direction sought with a large enough effect; inconclusive = small, poorly fitted or top-dose-only effect, or another doubt; inactive = no such curve, though single readings can be large; an effect the other way counts as inactive or inconclusive.

What do the screens show for `Fc1ccc(NC(=S)N(Cc2ccccc2)Cc2ccccc2)cc1`?
LDHA inh: -2

What do the screens show for `CC1=C(C(=O)N2CCOCC2)CC(CC(=O)NC2CCCCC2)C(=O)N1Cc1ccc(C(C)(C)C)cc1` (configuration not stated)?
FUS suppressor: inactive; mIDH1 inhibitor: 10%; TDP-43 yeast inh: inconclusive; aSyn yeast inh: 3.5µM*; Abeta rescue: inactive; LDHA inh: -4

How did Brc1ccccc1-c1nc2c3ccccc3ncn2n1 do in these assays?
FUS suppressor: inactive; mIDH1 inhibitor: 7%; TDP-43 yeast inh: 14µM*; aSyn yeast inh: -6%; Abeta rescue: inactive; LDHA inh: -1

How did O=C(/C=C/c1ccccc1)CC(O)(c1ccccc1)C(F)(F)F (configuration not stated) do in these assays?
FUS suppressor: inactive; mIDH1 inhibitor: 9%; TDP-43 yeast inh: 13µM*; aSyn yeast inh: inconclusive; Abeta rescue: inactive; LDHA inh: -6

How did CC1CCc2noc(NC(=O)c3cc(=O)c4cc(Br)ccc4o3)c2C1 (configuration not stated) do in these assays?
LDHA inh: -39*

Results for CCC(CC)NC(=O)COC(=O)c1cc(-c2ccc(C)o2)nc2ccccc12 ?
LDHA inh: 5

What do the screens show for `CCCNC(=O)CN(C)C(=O)c1cc2ccccc2n1CC`?
LDHA inh: 5

What do the screens show for `CC(=O)Nc1nc(COc2ccc3ccccc3c2)cs1`?
FUS suppressor: inactive; mIDH1 inhibitor: 2%; TDP-43 yeast inh: 7.1µM*; Abeta rescue: inactive; LDHA inh: 0

Results for CN1CCc2c(sc(NC(=O)CSc3ccccc3)c2-c2nc3ccccc3s2)C1 ?
FUS suppressor: inconclusive; mIDH1 inhibitor: 21%; TDP-43 yeast inh: 5%; aSyn yeast inh: -64%; Abeta rescue: inactive; LDHA inh: 4

What do the screens show for `Cc1csc(N/N=C/c2c(F)cccc2Cl)n1`?
FUS suppressor: inactive; mIDH1 inhibitor: 8%; TDP-43 yeast inh: 28µM*; aSyn yeast inh: -18%; Abeta rescue: inactive; LDHA inh: -3

How did Cc1ccccc1OCCCc1c(C)n[nH]c1C do in these assays?
FUS suppressor: inactive; mIDH1 inhibitor: 7%; TDP-43 yeast inh: 20µM*; aSyn yeast inh: 8%; Abeta rescue: inactive; LDHA inh: -6

What do the screens show for `CCCCC(=O)NC(=S)NNC(=O)c1ccc(OC)cc1`?
FUS suppressor: inactive; mIDH1 inhibitor: -8%; TDP-43 yeast inh: inconclusive; aSyn yeast inh: 6.3µM*; Abeta rescue: inconclusive; LDHA inh: -4

What do the screens show for `CC(=O)c1ccc(N2CCC(c3cc(-c4ccc(Cl)cc4)n[nH]3)CC2)c([N+](=O)[O-])c1`?
FUS suppressor: inactive; mIDH1 inhibitor: 1%; TDP-43 yeast inh: 16µM*; aSyn yeast inh: 4%; Abeta rescue: inactive; LDHA inh: -1

How did O=C(c1ccc(CS(=O)c2ccccc2Cl)o1)N1CCN(c2ccccc2F)CC1 (configuration not stated) do in these assays?
FUS suppressor: inactive; mIDH1 inhibitor: 0%; TDP-43 yeast inh: 13µM*; Abeta rescue: inactive; LDHA inh: 0

What do the screens show for `c1ccc(Nc2cccc(Nc3nc(CN4CCOCC4)nc4sc5c(c34)CCC5)c2)cc1`?
LDHA inh: 12

How did CC(C)n1nc(C(=O)Nc2cccc(C(F)(F)F)c2)c2ccccc2c1=O do in these assays?
LDHA inh: 2
